Test results published in ChEMBL document CHEMBL1157539, “Thousands of chemical starting points for antimalarial lead identification” (Nature, 2010).

Tested on: Plasmodium falciparum
Assay: GSK_TCMDC: Inhibition of Plasmodium falciparum 3D7 in whole red blood cells, using parasite LDH activity as an index of growth. Test compounds present at 2uM
Type: functional

Compound | Inhibition [%]
Cc1cc(N[C@@H](CC(C)C)C(=O)NCc2cccc(F)c2)nc(NCCc2ccc(F)cc2)n1.O=C(O)C(F)(F)F | 90
Cc1cc(NCCCOc2ccc(Cl)cc2)nc(NCc2ccccc2)n1.Cl | 95
CCOC(=O)Cn1ccc2c(NCc3ccccc3)nc(C)nc21 | 96
Cl.N=C(N)Nc1ccc(NC(=O)Nc2ccc(NC(=N)N)cc2)cc1 | 85
Cn1ncc2ccc(Nc3nccc(-c4ccc5c(c4)c(N)nn5C)n3)cc21 | 99
N#Cc1ccc(N2CCN(Cc3ccc(-c4ccc(-c5nc6cc(C(F)(F)F)ccc6[nH]5)cc4)cc3)CC2)nc1.O=C(O)C(F)(F)F | 100
CCOC(=O)c1ccc(N2CCN(c3cc(C)ccc3C)CC2)c(NC(=O)Nc2ccc(Cl)c(Cl)c2)c1 | 100

Tested on: Plasmodium falciparum
Assay: GSK_TCMDC: Inhibition of Plasmodium falciparum Dd2 in whole red blood cells, using parasite LDH activity as an index of growth. Test compounds present at 2uM
Type: functional

Compound | Inhibition [%]
O=C(Nc1ccc2ccccc2c1)N(CCCn1ccnc1)Cc1csc(-c2ccc(CNCc3ccccc3)cc2)n1.O=C(O)C(F)(F)F | 53
CCCCNCc1ccc(-c2nc(CN(CCCn3ccnc3)C(=O)Nc3ccc(CC)cc3)cs2)cc1.O=C(O)C(F)(F)F | 56
CCNc1cc(C)nc(Nc2ccc(NC(=O)c3ccco3)cc2)n1 | 32
CCN(CC)CCN(CCCc1ccc(-c2ccc(C(F)(F)F)cc2)cc1)C(=O)Cn1c(CCc2cccc(F)c2F)nc(=O)c2ccccc21.O=C(O)C(O)C(O)C(=O)O | 49
COc1ccc(OC)c(C=NNc2nc3ccccc3[nH]2)c1 | 28
COc1ccc(CC2(c3ccc(F)cc3)N=C(N)N(CCCc3cccnc3)C2=O)cc1.O=C(O)C(F)(F)F (configuration not stated) | 97
Br.Cc1cc(F)ccc1Nc1nc(N(C)c2ccccc2)c2cccc(O)c2n1 | 81
O=C(Nc1cccc(-c2ccc(-c3nc4ccccc4[nH]3)s2)c1)c1ccncc1 | 29
CCOC(=O)c1ccc(NC(=O)Nc2ccc(-c3cccc(-c4nc5ccccc5[nH]4)c3)cc2)cc1 | 99
Cl.O=C(OCC1CCN(Cc2ccccc2)C1)c1ccc(Cl)cc1 (configuration not stated) | 4
CN1CCN(CCCN(Cc2cccc(-c3ccc(CNCc4ccc5c(c4)OCO5)cc3)c2)C(=O)Nc2ccccc2)CC1.O=C(O)C(F)(F)F | 69
COc1cc2c(cc1C(F)(F)F)N(C(=O)Nc1cc(F)cc(-c3cccnn3)c1)CC2 | 34
O=C(Cc1cccs1)NCC(c1ccccc1Cl)c1c[nH]c2ccccc12 (configuration not stated) | 56
O=C(N[C@H]1CCN(Cc2ccc(OCCN3CCNCC3)c(Cl)c2)C1)c1ccc(Cl)c(Cl)c1.O=C(O)C(F)(F)F | 5
CN1CCC(NCc2cccc(-c3nn(C)c4nc(NC5CCCC5)ncc34)c2)CC1 | 44
CCCN(CC1CC1)c1ncc(-c2cccc(CNCCC3CCCN3C)c2)cn1 (configuration not stated) | 43
CCC[C@@H](/C=N/N(C)C(=O)OC(C)(C)C)NC(=O)[C@H](CC(C)C)NC(=O)c1cc2cccc(OC)c2o1 | 61
CCN(CC)CCN(Cc1ccc(-c2ccc(C(F)(F)F)cc2)cc1)C(=O)Cn1c(CCc2c(F)cc(F)cc2F)nc(=O)c2ccccc21.O=C(O)C(O)C(O)C(=O)O | 26
Cc1sc(N2CCCCC2)nc1C(=O)Nc1ccc(F)cc1C(F)(F)F.O=C(O)C(F)(F)F | 35
CC(=O)Nc1cccc(Nc2nccc(Nc3ccc(Oc4ccccc4)cc3)n2)c1.Cl | 99

Compound | Inhibition [%]
Cc1cnc(CN(Cc2ccc(-c3ccc(CNCCc4ccc(S(C)(=O)=O)cc4)cn3)cc2)C(=O)c2ccc([N+](=O)[O-])c(C)c2)cn1.O=C(O)C(F)(F)F | 15
O=C(Nc1ccc(Cn2ncc(N3CCCNCC3)c(Cl)c2=O)cc1)Nc1cc(F)cc(C(F)(F)F)c1.O=C(O)C(F)(F)F | 44
COc1cc(C(=O)N2CCOC(CCN3CCC4c5ccccc5CC43)(c3ccc(Cl)c(Cl)c3)C2)cc(OC)c1OC (configuration not stated) | 82
O=C(Nc1cccc(-c2ccc(-c3nc4cc(C(F)(F)F)ccc4[nH]3)cc2)c1)c1c[nH]cn1 | 21
CC(C)COc1ccc(Cl)cc1Cc1ccc(-c2nc3cc(F)c(F)cc3[nH]2)o1 | 96
Cc1ccc2c(-c3ccc([N+](=O)[O-])o3)cc(C)nc2c1 | 47
CCN(CC)CCN(Cc1ccc(-c2ccc(C(F)(F)F)cc2)cc1)C(=O)Cn1c(CCc2ccc(F)c(C#N)c2)nc(=O)c2ccccc21.O=C(O)C(O)C(O)C(=O)O | 55
Cl.N=c1n(CCN2CCCCC2)c2ccccc2n1CC(O)c1cccc(Br)c1 (configuration not stated) | 33
CCOc1ccccc1CCNC(C)Cc1ccc(C(=O)Nc2ccc(CC(C)NCCc3cccc(Cl)c3)cc2)cc1 (configuration not stated) | 59
Cl.O=C(Nc1ccc(C(=O)OCC2CCCN3CCCCC23)cc1)c1ccc(Cl)c(Cl)c1 (configuration not stated) | 37
O=C(O[C@@H]1CN[C@H](C#Cc2cc3ncnc(Nc4ccc5c(cnn5Cc5cccc(F)c5)c4)c3s2)C1)N1CCCC1 | 56
CN(C)Cc1cccc(-c2ccc(NC(=O)c3ccc4c(=O)n(CC5CCCO5)cnc4c3)cc2)c1 (configuration not stated) | 14
COc1ccccc1-c1csc(C(=O)NC2CCCCN(Cc3ccc(C(C)(C)C)cc3)C2)c1.O=C(O)C(F)(F)F (configuration not stated) | 8
Cc1cc(N[C@@H](CC(C)C)C(=O)NCc2cccc(F)c2)nc(NCCc2ccc(F)cc2)n1.O=C(O)C(F)(F)F | 6
Cc1cc(NCCCOc2ccc(Cl)cc2)nc(NCc2ccccc2)n1.Cl | 20
CCOC(=O)Cn1ccc2c(NCc3ccccc3)nc(C)nc21 | 0
Cl.N=C(N)Nc1ccc(NC(=O)Nc2ccc(NC(=N)N)cc2)cc1 | 74
Cn1ncc2ccc(Nc3nccc(-c4ccc5c(c4)c(N)nn5C)n3)cc21 | 96
N#Cc1ccc(N2CCN(Cc3ccc(-c4ccc(-c5nc6cc(C(F)(F)F)ccc6[nH]5)cc4)cc3)CC2)nc1.O=C(O)C(F)(F)F | 90
CCOC(=O)c1ccc(N2CCN(c3cc(C)ccc3C)CC2)c(NC(=O)Nc2ccc(Cl)c(Cl)c2)c1 | 42
